Test results as given in the supplement of paper PMC10849652.
Targets with a hit are over-represented here; the source holds about 7,900 in all. About 0.6% of all pairs of compound and target were hits. Unmarked numbers belong to inactive results.

The targets below were run with CN1CCC(CNc2ccc3ncc(-c4cccc(OC(F)(F)F)c4)n3n2)CC1 (assay: log2 fold change, soluble protein after heating vs DMSO (PISA); higher = thermal stabilisation; K562 cells, 10 uM, 30 min; active = over 0.2 and 3.5 SD of the protein, either way, in both replicates (recomputed)).
Procedure, shortened: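 Thermal stability values are relative to control samples and come from duplicates. They are expressed as log2 fold changes. For measurement, K562 cells (2×10^6 cells/mL) received 10 μM compound for 30 min, and aliquots were heated for 3 min over 48°C-58°C, pooled, and extracted at 4°C in PBS with 0.5% NP-40. Soluble protein, the supernatant after 21,000xg for 90 min, was quantified by TMTpro 16plex LC-MS/MS with equalised channel sums.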

Chain of UniProt Q13469 (Q13469 whole entry, looked up): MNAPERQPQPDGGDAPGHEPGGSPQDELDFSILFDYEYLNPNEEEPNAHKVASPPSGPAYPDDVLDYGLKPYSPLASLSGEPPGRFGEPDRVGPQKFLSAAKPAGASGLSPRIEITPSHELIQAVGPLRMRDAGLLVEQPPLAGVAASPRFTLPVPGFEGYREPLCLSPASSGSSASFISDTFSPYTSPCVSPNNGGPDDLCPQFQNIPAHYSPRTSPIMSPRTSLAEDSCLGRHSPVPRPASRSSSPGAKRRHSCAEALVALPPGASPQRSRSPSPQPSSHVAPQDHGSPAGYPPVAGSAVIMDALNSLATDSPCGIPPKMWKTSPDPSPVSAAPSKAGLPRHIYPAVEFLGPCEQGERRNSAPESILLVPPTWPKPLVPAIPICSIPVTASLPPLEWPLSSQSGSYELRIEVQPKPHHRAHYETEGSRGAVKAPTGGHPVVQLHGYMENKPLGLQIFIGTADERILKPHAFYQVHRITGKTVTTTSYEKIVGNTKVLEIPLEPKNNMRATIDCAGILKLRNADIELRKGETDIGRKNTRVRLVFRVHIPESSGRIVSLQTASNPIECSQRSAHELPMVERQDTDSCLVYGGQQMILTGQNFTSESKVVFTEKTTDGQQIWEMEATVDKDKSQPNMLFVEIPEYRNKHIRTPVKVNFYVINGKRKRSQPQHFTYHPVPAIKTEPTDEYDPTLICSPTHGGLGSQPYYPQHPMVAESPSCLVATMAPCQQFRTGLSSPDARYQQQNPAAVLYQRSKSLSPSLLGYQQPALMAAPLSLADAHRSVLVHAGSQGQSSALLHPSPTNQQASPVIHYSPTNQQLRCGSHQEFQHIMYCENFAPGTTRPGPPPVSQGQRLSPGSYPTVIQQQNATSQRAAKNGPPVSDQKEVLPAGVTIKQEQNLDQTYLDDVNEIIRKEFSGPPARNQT
Chain of UniProt P15559 (P15559 whole entry, looked up): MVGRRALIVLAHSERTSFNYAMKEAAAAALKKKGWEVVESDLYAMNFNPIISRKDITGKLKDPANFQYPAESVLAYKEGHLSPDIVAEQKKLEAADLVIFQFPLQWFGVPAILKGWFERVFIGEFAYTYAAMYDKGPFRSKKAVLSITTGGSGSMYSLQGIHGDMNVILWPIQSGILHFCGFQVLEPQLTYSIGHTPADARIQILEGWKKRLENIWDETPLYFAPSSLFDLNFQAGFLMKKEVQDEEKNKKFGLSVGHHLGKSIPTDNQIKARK
Chain of UniProt Q8NCF5 (Q8NCF5 whole entry, looked up): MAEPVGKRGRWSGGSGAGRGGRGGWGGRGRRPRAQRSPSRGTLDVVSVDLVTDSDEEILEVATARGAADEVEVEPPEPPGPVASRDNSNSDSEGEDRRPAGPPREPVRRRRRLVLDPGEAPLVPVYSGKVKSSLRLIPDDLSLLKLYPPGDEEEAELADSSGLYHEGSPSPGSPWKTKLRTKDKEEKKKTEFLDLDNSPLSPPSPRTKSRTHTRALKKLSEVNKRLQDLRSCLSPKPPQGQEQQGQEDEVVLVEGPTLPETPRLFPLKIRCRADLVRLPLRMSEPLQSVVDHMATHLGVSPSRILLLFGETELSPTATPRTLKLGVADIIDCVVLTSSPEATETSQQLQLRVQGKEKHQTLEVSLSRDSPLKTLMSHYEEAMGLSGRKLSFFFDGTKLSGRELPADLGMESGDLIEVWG
Chain of UniProt P49914 (P49914 whole entry, looked up): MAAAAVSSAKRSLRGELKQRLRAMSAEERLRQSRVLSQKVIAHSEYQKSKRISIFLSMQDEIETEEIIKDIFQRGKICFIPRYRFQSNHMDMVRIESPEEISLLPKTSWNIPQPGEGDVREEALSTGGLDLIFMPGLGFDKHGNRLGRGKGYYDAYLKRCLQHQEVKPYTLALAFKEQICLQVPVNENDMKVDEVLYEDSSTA
Chain of UniProt Q9BWT6 (Q9BWT6 whole entry, looked up): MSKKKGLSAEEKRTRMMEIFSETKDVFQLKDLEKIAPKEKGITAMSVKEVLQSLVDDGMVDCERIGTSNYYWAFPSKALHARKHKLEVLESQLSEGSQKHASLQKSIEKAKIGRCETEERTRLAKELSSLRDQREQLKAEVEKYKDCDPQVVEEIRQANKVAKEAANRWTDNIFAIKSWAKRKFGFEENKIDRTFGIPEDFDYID
Chain of UniProt O00567 (O00567 whole entry, looked up): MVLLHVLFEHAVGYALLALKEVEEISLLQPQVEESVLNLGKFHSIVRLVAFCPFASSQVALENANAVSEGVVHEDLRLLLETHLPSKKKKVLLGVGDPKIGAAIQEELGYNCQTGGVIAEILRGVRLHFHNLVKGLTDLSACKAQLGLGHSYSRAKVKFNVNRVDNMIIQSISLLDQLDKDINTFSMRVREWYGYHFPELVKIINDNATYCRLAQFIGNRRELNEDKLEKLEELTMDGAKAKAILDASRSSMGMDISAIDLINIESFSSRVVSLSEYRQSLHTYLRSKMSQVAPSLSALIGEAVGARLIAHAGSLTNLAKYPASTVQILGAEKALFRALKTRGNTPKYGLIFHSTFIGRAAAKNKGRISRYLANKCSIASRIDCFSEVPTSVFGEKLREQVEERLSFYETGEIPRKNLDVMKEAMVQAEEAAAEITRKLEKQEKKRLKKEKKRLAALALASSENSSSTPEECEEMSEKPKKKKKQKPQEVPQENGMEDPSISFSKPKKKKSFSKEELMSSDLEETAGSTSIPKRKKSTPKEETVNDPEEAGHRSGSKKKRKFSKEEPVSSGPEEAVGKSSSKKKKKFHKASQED
Chain of UniProt Q8N4C8 (Q8N4C8 whole entry, looked up): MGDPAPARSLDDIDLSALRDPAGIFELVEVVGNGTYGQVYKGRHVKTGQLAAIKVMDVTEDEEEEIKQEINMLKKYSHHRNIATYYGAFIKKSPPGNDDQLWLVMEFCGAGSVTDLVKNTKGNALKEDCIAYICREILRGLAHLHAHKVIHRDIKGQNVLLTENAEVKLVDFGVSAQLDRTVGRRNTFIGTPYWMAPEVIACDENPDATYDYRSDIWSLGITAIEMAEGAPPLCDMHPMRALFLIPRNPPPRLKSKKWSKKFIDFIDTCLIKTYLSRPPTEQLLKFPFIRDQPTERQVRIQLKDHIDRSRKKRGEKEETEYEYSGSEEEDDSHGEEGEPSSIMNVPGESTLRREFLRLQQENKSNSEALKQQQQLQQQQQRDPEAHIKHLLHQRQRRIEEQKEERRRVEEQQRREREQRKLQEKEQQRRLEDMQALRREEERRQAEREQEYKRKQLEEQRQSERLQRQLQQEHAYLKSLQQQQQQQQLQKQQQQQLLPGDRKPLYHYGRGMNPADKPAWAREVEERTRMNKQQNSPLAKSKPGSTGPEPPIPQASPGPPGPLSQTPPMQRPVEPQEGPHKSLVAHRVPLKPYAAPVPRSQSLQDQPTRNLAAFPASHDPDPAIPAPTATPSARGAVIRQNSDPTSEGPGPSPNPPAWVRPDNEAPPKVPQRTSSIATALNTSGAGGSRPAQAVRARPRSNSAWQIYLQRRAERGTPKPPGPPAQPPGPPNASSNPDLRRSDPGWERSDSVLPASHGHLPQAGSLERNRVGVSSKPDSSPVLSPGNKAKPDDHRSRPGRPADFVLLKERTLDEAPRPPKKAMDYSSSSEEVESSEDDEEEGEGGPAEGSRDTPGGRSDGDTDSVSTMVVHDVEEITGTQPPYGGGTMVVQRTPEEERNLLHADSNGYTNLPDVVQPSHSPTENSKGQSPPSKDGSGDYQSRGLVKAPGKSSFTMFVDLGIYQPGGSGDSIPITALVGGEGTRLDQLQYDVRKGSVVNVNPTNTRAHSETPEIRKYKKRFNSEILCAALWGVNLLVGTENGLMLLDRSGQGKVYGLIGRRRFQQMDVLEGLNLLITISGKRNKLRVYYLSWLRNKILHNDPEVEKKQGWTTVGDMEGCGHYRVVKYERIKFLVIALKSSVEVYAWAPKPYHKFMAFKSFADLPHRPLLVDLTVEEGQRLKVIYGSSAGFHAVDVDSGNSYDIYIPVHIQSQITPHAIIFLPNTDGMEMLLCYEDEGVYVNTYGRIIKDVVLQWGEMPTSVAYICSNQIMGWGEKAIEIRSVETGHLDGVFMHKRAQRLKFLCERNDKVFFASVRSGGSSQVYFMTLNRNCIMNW
Chain of UniProt Q9BW27 (Q9BW27 whole entry, looked up): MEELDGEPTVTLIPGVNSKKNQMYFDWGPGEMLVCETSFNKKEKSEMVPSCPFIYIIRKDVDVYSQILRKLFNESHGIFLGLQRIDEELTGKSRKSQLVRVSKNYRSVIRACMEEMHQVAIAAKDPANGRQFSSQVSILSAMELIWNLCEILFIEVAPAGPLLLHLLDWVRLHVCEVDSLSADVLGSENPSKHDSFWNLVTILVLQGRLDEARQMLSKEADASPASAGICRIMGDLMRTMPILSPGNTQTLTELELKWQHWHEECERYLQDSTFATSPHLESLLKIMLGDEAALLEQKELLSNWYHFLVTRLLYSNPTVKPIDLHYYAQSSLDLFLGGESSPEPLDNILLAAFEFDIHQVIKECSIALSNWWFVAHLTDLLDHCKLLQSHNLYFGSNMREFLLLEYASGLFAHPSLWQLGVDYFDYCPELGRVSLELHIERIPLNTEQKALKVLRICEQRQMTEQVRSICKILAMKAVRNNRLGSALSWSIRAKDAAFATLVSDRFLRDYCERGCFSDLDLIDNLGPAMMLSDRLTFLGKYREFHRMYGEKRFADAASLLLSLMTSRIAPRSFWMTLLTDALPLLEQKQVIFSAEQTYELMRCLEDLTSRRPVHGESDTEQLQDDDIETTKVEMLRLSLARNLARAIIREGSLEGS
Chain of UniProt Q9UI09 (Q9UI09 whole entry, looked up): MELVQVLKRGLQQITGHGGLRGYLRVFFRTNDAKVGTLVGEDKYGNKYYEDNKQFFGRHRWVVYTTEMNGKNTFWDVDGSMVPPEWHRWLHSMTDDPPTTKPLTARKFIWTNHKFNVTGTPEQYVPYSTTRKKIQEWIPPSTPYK
Chain of UniProt O43809 (O43809 whole entry, looked up): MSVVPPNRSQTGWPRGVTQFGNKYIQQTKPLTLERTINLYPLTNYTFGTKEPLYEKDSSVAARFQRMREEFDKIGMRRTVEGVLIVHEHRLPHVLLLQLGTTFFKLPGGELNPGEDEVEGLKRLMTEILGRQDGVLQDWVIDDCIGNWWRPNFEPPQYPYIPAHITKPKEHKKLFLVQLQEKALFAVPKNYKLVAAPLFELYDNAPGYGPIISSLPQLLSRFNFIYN

| Target | log2 fold change |
| --- | --- |
| NOB1 (UniProt Q9ULX3) | -0.049 |
| MRPS25 (UniProt P82663) | 0.036 |
| NACC1 (UniProt Q96RE7) | -0.259 |
| NEMP1 (UniProt O14524) | -0.106 |
| MTHFD1 (UniProt P11586) | 0.004 |
| OXSM (UniProt Q9NWU1) | 0.058 |
| MT-ATP6 (UniProt P00846) | -0.16 |
| OTUD4 (UniProt Q01804) | 0.075 |
| MRPL50 (UniProt Q8N5N7) | 0.308 |
| NFATC2 (UniProt Q13469) | -0.102 |
| NUP205 (UniProt Q92621) | -0.233 (active) |
| MRPS24 (UniProt Q96EL2) | 0.07 |
| MINK1 (UniProt Q8N4C8) | -0.137 |
| NUP85 (UniProt Q9BW27) | -0.045 |
| NOP56 (UniProt O00567) | 0.168 |
| P4HA2 (UniProt O15460) | 0.118 |
| NCAPH (UniProt Q15003) | -0.116 |
| MRPS15 (UniProt P82914) | 0.042 |
| NA, A0A096LPI6 | 0.016 |
| NQO1 (UniProt P15559) | 0.046 |

| Target | log2 fold change |
| --- | --- |
| NIBAN1 (UniProt Q9BZQ8) | -0.208 |
| MPHOSPH10 (UniProt O00566) | 0.133 |
| NCAPD2 (UniProt Q15021) | -0.098 |
| NFATC2IP (UniProt Q8NCF5) | -0.103 |
| NARS2 (UniProt Q96I59) | -0.182 |
| NMT2 (UniProt O60551) | -0.208 |
| MTHFS (UniProt P49914) | -0.019 |
| NUCKS1 (UniProt Q9H1E3) | -0.083 |
| MYH11 isoform 2 (UniProt P35749) | -0.018 |
| NUP160 (UniProt Q12769) | 0.014 |
| NDUFA12 (UniProt Q9UI09) | -0.632 (active) |
| NUDT21 (UniProt O43809) | 0.064 |
| NCOA7 (UniProt Q8NI08) | -0.265 |
| MON2 isoform 5 (UniProt Q7Z3U7) | -0.158 |
| NMRAL1 (UniProt Q9HBL8) | 0.526 |
| NMNAT1 (UniProt Q9HAN9) | 0.053 |
| MND1 (UniProt Q9BWT6) | -0.468 (active) |
| NUDT16 (UniProt Q96DE0) | -0.035 |
| NGLY1 (UniProt Q96IV0) | -0.116 |
